The list is not random: actives were taken first. Their share in the collection is about 4.3%.
HSF1 inh: HSF1 inhibitors in luciferase reporter cells, primary screen, cell-based, NIH3T3, luminescence | 300,000 compounds, 0.77% hits | activity change, negative = inhibition, % at 7.5 µM (by protocol) | NIH3T3-HGL HSE-luciferase, MG132-induced, luminescence 8 h; hits give low values;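 active = more than half of replicate wells show activity change below -50%, luminescence cut by over half; inconclusive = some wells, but at most half, below -50%; inactive = no replicate well below -50%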;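 also: luciferase reports HSF-1 transcriptional activity via heat shock element; 0% = median of DMSO wells and -100% = zero luminescence signal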
MITF TRPM1 HTS: activators of MITF-driven TRPM1 promoter reporter, primary screen, cell-based, SK-MEL-5, luciferase, single point | AID 588334, 2011 | 300,000 compounds, 0.75% hits | SK-MEL-5 TRPM1-promoter luciferase, 24 h; % of positive control, neutral wells = 0 | activation, % at 12.5 µM;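 active = mean activation of at least 80% with every replicate also reaching 80%; inconclusive = mean reaches 80% but some replicate falls short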;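 also: 0% = neutral control wells and 100% = parthenolide positive control wells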
HSF1 activator: HSF-1 activators, primary screen, NIH3T3-HGL cells, MG132 stress, luminescence, single point. activation, % at 9 µM. 300,000 compounds, 1.7% hits. NIH3T3-HGL HSF-1 luciferase reporter, 8 h; 100% = twice DMSO control signal;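 active = mean replicate activation of at least 50% with a set share of replicates each reaching 50%; inconclusive = only one of those two conditions met; inactive = mean below 50% and too few replicates reaching it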;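 also: 0% = median of the neutral control wells and 100% = twice that signal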
SMARCA2 activ: SMARCA2 (BRM) function activators, primary screen, cell-based, luminescence, high throughput; MG213 cells, MMTV-luciferase reporter, dexamethasone, overnight; activation, % at 9.1 µM; 370,000 compounds, 1% hits; in the data active = activation above about 7.8%;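 also: 0% = vehicle wells and 100% = reference activator wells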
Wnt bcat act: Wnt/beta-catenin pathway activators, primary screen, cell-based, plate reader, single point; Wnt/beta-catenin reporter cell assay, activator; activation, % at 9.35 µM; 300,000 compounds, 1.2% hits; in the data active = activation above about 30%, passing the limit was not always enough; inconclusive = no clear call, values can overlap the other calls;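 also: 0% = neutral control wells and 100% = positive control wells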
esBAF inh: Bmi1 luciferase reporter increase in mESCs, primary screen, esBAF inhibitor project, mouse ES cells, Bmi1 luciferase knock-in, single point. 24 h; 100% = twice the neutral-well signal. reporter increase, % at 12.5 µM. 350,000 compounds, 2% hits. AID 602393, 2012; in the data active = activation above about 40%; inconclusive = no clear call, values can overlap the other calls;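 also: 0% = median of the plate's neutral control wells and 100% = double that signal; a rise in the Bmi1 reporter signal indicates esBAF inhibition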
The depositor's hits bear a star; ? = inconclusive; . = not tested or not shown.

SMILES	HSF1 inh	MITF TRPM1 HTS	HSF1 activator	SMARCA2 activ	Wnt bcat act	esBAF inh
CNc1ncc(C(=O)c2ccccc2)s1	28	.	57*	4	20	34
C#CCN(C(=O)C1CCC(=O)N(CCc2cccc(F)c2)C1)C1CCCCC1 (centres undefined)	.	.	.	1	33*	.
C[C@@H]1CN([C@H](C)CO)S(=O)(=O)c2ccc(C#CC3CC3)cc2O[C@H]1CN(C)Cc1ccncc1	.	.	.	.	.	-2
Cc1cc(C)c(C2C(C#N)=C(N)Oc3n[nH]c(C)c32)cc1CN1CCCC1 (centres undefined)	4	-4	0	7.9*	1	-1
CCCNC(=O)C[C@@H]1CC[C@H]2[C@@H](COc3ccc(NC(=O)Nc4ccccc4)cc3C(=O)N2C)O1	.	.	.	.	.	1
COc1ccc(/C(N)=N/OC(=O)c2ccc(Br)o2)cc1	17	61	20	6	0	58*
O=S(=O)(CCc1nc2ccccc2[nH]1)c1ccc(Cl)cc1	-89*	-4	-91	2	-2	6
COc1ccc(/C=C/c2ccc3cccc(O)c3n2)cc1Br	-11	58	-8	2	23	44*
O=C(Nc1ccc2nc3ccccc3nc2c1)c1ccc(Br)cc1	9	23	7	-3	.	17
O=C1C=C(c2ccccc2)CC(/C=C/c2ccccc2)C1 (centres undefined)	70	2	98*	2	6	.
NC(=O)NC(=O)C(Nc1ccc(N2CCCCC2)cc1)c1ccccc1 (centres undefined)	-3	20	-17	-3	9	51*
CC1(C)CC(=O)C2=C(C1)c1c(ccc3ccccc13)NC2c1ccc(C(=O)O)cc1 (centres undefined)	-12	-15	-11	-2	-2	11
O=C1CC(NNc2ccccc2)C(=O)N1c1ccccc1 (centres undefined)	15	14	63*	-1	11	.
CCOC(=O)Nc1ccc2c(c1)N(C(=O)CN1CCN(C)CC1)c1ccccc1CC2	-3	5	11	2	-2	4
C/C(=C\c1ccc(Br)cc1)C(=O)c1c(C)cc(C)[nH]c1=O	-3	-2	4	-1	1	13
CCOC(=O)c1ccc(N)cc1	.	15	.	2	0	4
CCOc1ccc(NC(=O)c2cccs2)c([N+](=O)[O-])c1	10	43	15	0	.	.
CCOc1cc(/C=N/NC(=O)CSc2nnc(C)s2)ccc1OCc1ccccc1Cl	18	-3	26	1	52*	.
Cc1noc(C)c1NC(=O)Nc1ccc2c(c1)C(=O)N(C)[C@H]1CC[C@H](CC(=O)Nc3ccccc3F)O[C@@H]1CO2	.	.	.	.	.	8
CN1C(=O)c2cc(NC(=O)C3CC3)ccc2OC[C@@H]2O[C@H](CC(=O)NCCc3ccncc3)CC[C@@H]21	.	.	.	.	.	-4
O=C(C[C@H]1CC[C@@H](NC(=O)C2CCC2)[C@@H](CO)O1)Nc1nccs1	.	.	.	.	.	0
Cc1csc(NC(=O)CSc2nnc(-c3ccoc3C)o2)n1	6	.	-13	3	21	43*
COc1ccc2c(c1)CCC1C2=NN(/C(C)=C\C(C)=O)C1c1ccc(F)cc1 (centres undefined)	31	27	40	5	52*	.
CNC(=O)C[C@@H]1CC[C@@H]2[C@@H](COc3ccc(NC(=O)Nc4cc(C)cc(C)c4)cc3C(=O)N2C)O1	.	.	.	.	.	-4
CC(=O)c1ccc(NC(=O)COc2ccccc2C(=O)Nc2ccccc2)cc1	17	18	50	-2	2	.
SMILES	HSF1 inh	MITF TRPM1 HTS	HSF1 activator	SMARCA2 activ	Wnt bcat act	esBAF inh
CC(C)Nc1oc(-c2cccc3ccccc23)nc1C#N	31	86*	45	8	.	38
Cc1ccc(C2=NNC(c3cccc(F)c3)S2)cc1 (centres undefined)	.	-19	.	1	6	.
O=C1c2ccccc2NC(c2ccc(O)cc2)N1Cc1ccco1 (centres undefined)	9	.	20	-3	.	-4
C[C@H]1CN([C@@H](C)CO)C(=O)c2cc(NC(=O)CCN3CCOCC3)ccc2O[C@H]1CN(C)S(=O)(=O)c1ccc(Cl)cc1	.	.	.	.	.	4
NC(=O)c1ccc[n+](CC(=O)OCCC23CC4CC(CC(C4)C2)C3)c1	-70*	.	-76	-1	.	3
Cc1nnc(NCCc2ccccc2)c2ccccc12	28	59	54*	1	?	32
COc1ccc(NC(=O)CCN2CCN(S(=O)(=O)c3ccc(OC)cc3)CC2)cc1	-91*	-4	-94	0	-1	7
Fc1ccc(OCc2cc(-c3ccccc3)no2)cc1	26	100*	51*	4	30	57*
C[C@H](CO)N1C[C@H](C)[C@H](CN(C)S(=O)(=O)c2cn(C)cn2)Oc2ccc(NC(=O)Nc3ccccc3)cc2C1=O	.	.	.	.	.	0
Cc1noc(C)c1NC(=O)N(C)C[C@H]1OCc2ccccc2-c2c(n(C)c3ccccc23)C(=O)N([C@H](C)CO)C[C@@H]1C	.	.	.	.	.	0
C[C@H]1CN([C@@H](C)CO)S(=O)(=O)c2ccc(-c3cccc(C(=O)N(C)C)c3)cc2O[C@H]1CN(C)C(=O)Cc1ccccn1	.	.	.	.	.	1
CC1=Nc2ccc(C)c3nc(C)cc(c23)N1c1ccc(C)cc1	-53*	.	-64	0	-2	-2
CCOC(=O)c1c(-c2ccccc2)nc2ccc(C)cn12	6	43	24	5	47*	47*
Cc1ccc(C(=O)N/N=C/c2ccc([N+](=O)[O-])s2)cc1	-70*	-104	-72	-10	.	-83
CC(C)CC(=O)Nc1ccc2oc(-c3ccncc3)nc2c1	11	69	9	5	16	67*
O=C(N/N=C/c1ccc2nccnc2c1)c1ccccc1O	3	.	7	4	38*	.
COc1ccc(-c2ccc3c(c2)O[C@@H](CN(C)C(C)=O)[C@H](C)CN([C@@H](C)CO)S3(=O)=O)cc1	.	.	.	.	.	0
Cc1ccc(NC(=S)N2CCCC2)cc1C	.	24	.	1	-1	33
COC(=O)Nc1nnc(-c2ccccc2Cl)s1	20	88*	23	5	.	24
CCOc1ccc(C(=O)Nc2cc(NC(=O)c3ccc(OCC)c(Cl)c3)cc(C(=O)O)c2)cc1Cl	2	12	11	0	-1	6
CC(=O)c1nc2ccccc2n1CCc1ccccc1	-1	-1	7	2	-1	-7
COc1ccc(CNC(=O)C(=O)NCC(c2ccco2)N2CCOCC2)cc1 (centres undefined)	-4	3	-4	5	40*	6
COc1cc(N2Cc3ccccc3C2)ccc1C=O	-32	.	-33	6	7	51*
O=C(Nc1cccc(/C=C/c2ccccn2)c1)c1ccc(-n2cncn2)c([N+](=O)[O-])c1	1	-8	-13	0	2	44*

From PubChem
